Screening data as filed in PubChem.
Pf growth 48h: Primary qHTS for delayed death inhibitors of the malarial parasite plastid, 48 hour incubation. P. falciparum luciferase growth in erythrocytes, 48 h. Potency, µM (titrated, usually from 28.7 µM), without a hit: top-dose activity change, negative = inhibition, hits mostly inhibitors. hit rate 5.9% among 310,000. AID 504832, 2011; note: potency is the fitted concentration of half-maximal effect; % is set by controls: 0 for no effect and ±100 for the full control effect
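Read-out is firefly luciferase luminescence from an integrated reporter in P. falciparum, so falling signal marks reduced parasite growth. Infected erythrocytes were at 2% hematocrit and 0.1% parasitemia (final) in Albumax-supplemented RPMI 1640.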
Pf growth 96h: Primary qHTS for delayed death inhibitors of the malarial parasite plastid, 96 hour incubation; P. falciparum luciferase reporter growth, 96 h; Potency, µM (titrated, usually from 28.7 µM), without a hit: at the top dose activity change, negative = inhibition, usual class: inhibitors; hit rate 6.9% among 320,000; AID 504834, 2011; note: potency is the fitted concentration of half-maximal effect; % is set by controls: 0 for no effect and ±100 for the full control effect
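Parasite growth measured via integrated firefly luciferase reporter in P. falciparum. Infected erythrocytes at 2% hematocrit, 0.05% parasitemia final were treated 96 hours at 37 C under 5% CO2, and luminescence was read.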
Shiga inhibitor: A qHTS for Small Molecule Inhibitors of Shiga Toxin | Vero cells, Shiga toxin protein synthesis inhibition reporter | inhibition, % at 38.7 µM | hit rate 9.2% among 290,000 | AID 2315, 2010; in the data active = inhibition mostly above about 28%, no sharp cut-off; inactive = mostly below about 43%; note: 0% is about no effect
CHX counter: Cycloheximide Counterscreen for Small Molecule Inhibitors of Shiga Toxin. cell reporter, cycloheximide protein synthesis inhibition counterscreen. max response, %. hit rate 12% among 300,000; in the data active = max response mostly above about 13%, no sharp cut-off; inactive = mostly below about 14%; note: read at 38.3 µM for the half of the compounds with a filed dose; 0% is about no effect
FBPA Giardia inh: qHTS Assay for Inhibitors of Fructose-1,6-bisphosphate Aldolase from Giardia Lamblia; AID 2451, 2010; purified Giardia FBPA; Potency, µM (doses to about 59.6 µM), without a hit: at the highest dose activity, negative = inhibition, usual class: inhibitors; A8B2U2; hit rate 0.71% among 290,000; note: potency is the fitted concentration of half-maximal effect; % is set by controls: 0 for no effect and ±100 for the full control effect; nearly all actives have a fitted effect of over 55% in size
Target sequence (A8B2U2 whole entry, looked up): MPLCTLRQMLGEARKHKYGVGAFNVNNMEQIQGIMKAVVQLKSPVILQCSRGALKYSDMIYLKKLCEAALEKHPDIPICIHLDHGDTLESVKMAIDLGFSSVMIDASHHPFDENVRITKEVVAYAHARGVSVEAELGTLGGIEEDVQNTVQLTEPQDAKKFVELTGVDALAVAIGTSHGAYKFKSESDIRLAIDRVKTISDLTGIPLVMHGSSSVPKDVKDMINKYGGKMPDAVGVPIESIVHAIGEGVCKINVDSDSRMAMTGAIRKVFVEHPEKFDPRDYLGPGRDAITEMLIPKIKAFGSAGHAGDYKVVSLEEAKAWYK
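Giardia FBPA (40 nM reagent) was preincubated 10 min at RT with compound (up to 57.5 uM final), then substrate plus GAPDH/TPI/NAD/arsenate coupling system with diaphorase/resazurin was added; resorufin fluorescence (525/598 nm) was read after 20 min.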
NS1 function inh: qHTS Assay for Inhibitors of Influenza NS1 Protein Function; Potency, µM (doses to about 46.1 µM), without a hit: at the highest dose activity, positive = more growth; hit rate 0.4% among 270,000; AID 2326, 2010; calls by dose curve; note: potency is the fitted concentration of half-maximal effect; actives are rising curves; nearly all actives have a fitted effect of over 50% in size
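Read-out: OD600 growth recovery of NS1-expressing budding yeast. Cells grown overnight at 30C in -URA glucose medium, washed, resuspended and diluted 1:100 in 2% galactose assay medium, pH 6.0. Same strain lacking NS1 served as positive control.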
Numbers without * were called inactive; u = inconclusive; x = no result given; + = active, no number; [ ] = another dose, or the depositor's remark. An excerpt weighted towards active compounds, which were near 21% of everything screened. Unless noted, calls come from the whole dose curve; as a rule, active = well fitted curve in the direction sought with a large enough effect; inconclusive = small, poorly fitted or top-dose-only effect, or another doubt; inactive = no such curve, though single readings can be large; an effect the other way counts as inactive or inconclusive.

SMILES	Pf growth 48h	Pf growth 96h	Shiga inhibitor	CHX counter	FBPA Giardia inh	NS1 function inh
O=C(CS)Nc1ccc2ccccc2c1	2.3%	4.7%	48.9	15.3	-7.1%	1.3%
COC(=O)c1ccc2nc(NC(=O)CN3C(=O)CCC3=O)sc2c1	-0.2%	0.828µM*	16.0	19.0	1.2%	3.2%
O=[N+]([O-])c1ccc(NCCOc2ccccc2Cl)nc1	5.7%	u	44.1*	29.1*	5.7%	8.5%
O=C(CCc1ccccc1)Nc1nc2c(F)cc(F)cc2s1	39.1%	45.4%	112.8*	45.4*	-7.1%	-9.9%
C=CCOc1c(Br)cc(CNc2ccc(NC(=O)C(C)C)c(OC)c2)cc1OCC	9.28µM*	u	9.6	34.3*	8.89µM*	4.7%
CSc1ccc(NC(=O)NCCCN2CCC(Cc3ccccc3)CC2)cc1	8.28µM*	u	-4.8	-3.1	1.5%	-0.6%
Cc1cccc(C(=O)NC2=NCCS2)c1	146.3%	29.4%	56.4*	35.3*	-2.5%	-1.2%
Cc1cccc(N2CCN(C(=O)NC3CCCCC3)CC2C)c1 (configuration not stated)	-2.2%	u	18.6	6.2	-1.0%	-5.4%
COC(=O)c1cc(OC)c(OC)cc1NC(=S)Nc1cccc(Cl)c1	3.3%	13.1µM*	14.4	-2.1	4.5%	-7.1%
Cc1nn(-c2ccccc2)c(Cl)c1C(=O)N(C)c1nc(-c2ccc(F)cc2)cs1	21.8%	7.38µM*	-6.0	0.8	2.8%	0.6%
CCN(CC)C(=O)CSc1nc2c(sc(=S)n2CC)c(=O)n1-c1ccccc1	x	u	-10.4	-4.9	5.1%	-3.8%
O=C1CCC(C(=O)N2CCc3ccccc3C2)CN1CCCN1CCOCC1 (configuration not stated)	-11.5%	u	-4.4	-1.1	x	7.9%
Nc1nc2ccc(S(=O)(=O)c3ccc4nc(N)sc4c3)cc2s1	-12.0%	-1.7%	-5.3	-2.7	27.3%	-0.2%
O=C(OCC(=O)N1CCCCCC1)c1ccc(F)cc1F	47.2%	20.1%	x	x	x	x
Cc1ccc(C(c2nnnn2CS(=O)(=O)c2ccc(C)cc2)N2CCCC2)cc1 (configuration not stated)	-1.7%	u	12.6	1.1	-7.5%	6.8%
CSCC[C@@H](C(=O)NCCCCCCCCCCC(=O)N1CCNCC1)n1cc(CCO)nn1	u	60.8%	x	x	x	x
CCCCNC(=O)[C@@H]1Cc2ccccc2N1C(=O)[C@H](N)CC	x	x	x	x	-3.6%	x
O=C(NC1CCN(S(=O)(=O)c2ccc(F)cc2)CC1)c1ccc(F)cc1	20.3%	11.7µM*	-9.6	-1.5	5.2%	17.1%
CCN1CCN(C(=S)NCCc2ccccc2)CC1	48.6%	37.8%	43.2*	24.4*	u	-9.7%
COc1ccccc1/C=N/NC(=O)c1cccc(NC(=O)c2ccccc2Cl)c1	-12.2%	u	30.2	11.4	0.9%	-33.9%
CC(=O)c1ccc(NC(=O)c2cccc(N3C(=O)c4ccccc4C3=O)c2)cc1	13.0%	46.3%	-10.5	3.6	0.2%	5.1%
c1ncc(-c2ccoc2)c(NC2CC2)n1	x	x	x	x	-28.7%	x
COc1ccc(Cc2nnc(SCC(=O)Nc3ccccc3)[nH]c2=O)cc1	-18.6%	15.6%	x	x	x	x
O=C(c1cnn2c1NC(c1ccc(Br)cc1)CC2C(F)(F)F)N1CCN(C23CC4CC(CC(C4)C2)C3)CC1 (configuration not stated)	3.7µM*	8.28µM*	-2.8	-3.7	1.2%	8.9%
O=C(COC(=O)c1ccc2c(c1Cl)C(=O)c1ccccc1C2=O)NC1CCCCC1	-19.3%	10.5%	3.2	-2.7	-16.6%	1.4%
SMILES	Pf growth 48h	Pf growth 96h	Shiga inhibitor	CHX counter	FBPA Giardia inh	NS1 function inh
O=C(NCc1cccnc1)Nc1ccc(Cl)c(Cl)c1	24.5%	22.1%	58.8*	25.9*	16.0%	4.7%
COc1ccc2nc(Nc3nc(CSc4nc5ccccc5[nH]4)cc(=O)[nH]3)nc(C)c2c1	u	10.4µM*	-9.3	-4.8	0.5%	u
O=C(NCc1cccnc1)c1cnn2ccccc12	x	163.4%	-14.6	-2.8	-4.8%	-5.8%
O=C(NC(Cc1ccccc1)c1nc2ccccc2[nH]1)c1cccc([N+](=O)[O-])c1 (configuration not stated)	u	11.7µM*	8.1	8.6	-19.7%	-5.6%
Cc1cc(C(=O)NNC(=S)Nc2ccccc2)nn1C	75.1%	86.7%	61.2*	14.0	-9.5%	2.6%
CCOP(=O)(NC12CC3CC(CC(C3)C1)C2)NC12CC3CC(CC(C3)C1)C2	3.7µM*	2.94µM*	-2.8	-3.7	-6.5%	6.3%
O=S(=O)(/N=C(/Nc1cccc2ccccc12)c1ccc(F)cc1)c1ccccc1	3.9%	17.6%	-6.8	-1.7	2.4%	-4.1%
CCS(=O)(=O)c1ccc(O)c(NC(=O)CC2(CC(=O)O)CCCC2)c1	0.9%	4.7%	18.9	-3.3	2.0%	-1.4%
Cc1ccc(-c2nnnn2CS(=O)(=O)c2ccccc2)cc1	21.1%	17.6%	19.7	19.2*	3.6%	-4.0%
COc1ccc(Nc2cc(C)c3cc([N+](=O)[O-])ccc3n2)cc1	-8.2%[0.00184 µM]	49.8%	20.7	11.0*	-4.0%	2.2%
O=C(/C=C/c1ccco1)NC(=S)Nc1ccc(O)c(-c2nc3ccccc3s2)c1	u	-94.8%	-3.3	-0.7	1.0%	17.8%
CCOc1cc(CNc2ccc3c(c2)OCCO3)cc(Br)c1OCC	1.85µM*	2.08µM*	66.7*	27.6*	-9.7%	13.3%
O=C(CSc1cccs1)Nc1cccc2ccccc12	150.6%	u	+	50.0*	4.2%	-4.1%
CCOC(=O)c1ccccc1NC(=O)CN(c1ccccc1OC)S(C)(=O)=O	u	u	-18.7	1.3	6.3%	1.0%
CC(=O)Nc1ccc(NC(=O)CSc2nnc(-c3cccs3)n2N)cc1	-14.2%	18.9%	x	x	x	x
CN(C)c1ccc(/C=N/NC(=O)c2sccc2-n2cccc2)cc1	u	1.3%	98.0*	38.7*	-3.7%	x
O=C1C(Nc2ccccc2)=CC(c2ccc(O)cc2)N1c1ccccc1 (configuration not stated)	6.4%	u	44.6*	28.5*	-11.0%	5.8%
CNC(=O)c1ccc(C)c(NC(=O)C2=C(C)OCCS2)c1	13.7%	-11.3%	-14.5	-3.5	-6.0%	-0.7%
O=C(COc1ccccc1Cl)N1CCc2ccccc21	69.4%	5.5%	100.6*	41.2*	13.6%	-14.0%
